In all, about 2,300 compounds went through this assay and about 550 (24%) were called active. The rule behind the calls is not given here. Not all results are given here. Entries with a potency or affinity are not part of this list.
Assay: Vero E6 cell cytotoxicity, dose response, cytotoxicity control for non-replicating M. tuberculosis project, secondary assay (AID 492998)
Settings: series mostly up to 20 µM

Row | Compound | outcome
1 | CCOC(=O)/C=C1\Nc2ccccc2OC1=O | inactive
2 | N=c1oc2ccccc2cc1C(=O)Nc1ccccc1 | inactive
3 | N#CC(C(=O)Nc1ccccc1)=C1Nc2ccccc2N1 | inactive
4 | Cc1ccc(OC(=O)c2ccc(Br)o2)cc1 | inactive
5 | CCC(=O)c1ccc(OCC(=O)OCC(=O)c2cc(C)n(C3CC3)c2C)cc1 | inactive
6 | CC(C)(C)NCc1cc(Br)ccc1OCc1cccs1 | inactive
7 | O=C(OCC(=O)N1CCN(c2ccccc2)CC1)c1cnc(Cl)c(Cl)c1 | inactive
8 | O=C(NCc1ccco1)c1nc2ccccc2s1 | inactive
9 | O=C1CC(N2CCN(c3ccccc3)CC2)C(=O)N1CCc1ccccc1 (centres undefined) | inactive
10 | COC(=O)COc1ccc(-c2ccccc2)cc1C=O | inactive
11 | CC(C)(O)C#Cc1ccc(C(=O)Nc2ccc3c(c2)OCO3)s1 | inactive
12 | O=[N+]([O-])c1ccc2nc(SCc3cn4ccccc4n3)[nH]c2c1 | inactive
13 | N/N=C(/Cc1nc2ccccc2[nH]1)c1ccc([N+](=O)[O-])cc1 | inactive
14 | O=C(Nc1nc2ccccc2[nH]1)c1cccc([N+](=O)[O-])c1 | inactive
15 | C#CCSc1nnc(-c2ccc([N+](=O)[O-])cc2)o1 | inactive
16 | CC1(C)CC(=O)C(C2NCCc3ccccc32)=C(O)C1 (centres undefined) | inactive
17 | CCCOc1ccc(N2CC(C(=O)Nc3ccccn3)CC2=O)cc1 (centres undefined) | inactive
18 | COc1ccc(/C=N/NC(=O)C(=O)NCc2cccnc2)cc1OC | inactive
19 | COc1cc(OC)c2c(OC)cccc2n1 | inactive
20 | CC(C)(C)Sc1ccc2nc3c(n2c1)CCCC3 | inactive
21 | CC(/C=C/c1ccc2c(c1)OCO2)=N/NC(=O)C1COc2ccccc2O1 (centres undefined) | inactive
22 | CCOC(=O)Cn1nc(/C=C/c2ccccc2)ccc1=O | inactive
23 | CCOc1cccc2cc(C(=O)NC(C)c3ccccc3)c(=N)oc12 (centres undefined) | inactive
24 | O=C(Nc1nnc(C2=COCCO2)o1)c1cccc(C(F)(F)F)c1 | inactive
25 | O=C(N/N=C/c1ccc(O)cc1)c1cccc(C(F)(F)F)c1 | inactive
26 | Nc1ccccc1Nc1ccccc1 | inactive
27 | CCCCCCOC(=O)C(C#N)c1nc2ccccc2nc1N1CCN(CC)CC1 (centres undefined) | inactive

Row | Compound | outcome
28 | CCCn1c(O)c(N=NC(=O)c2ccco2)c2ccccc21 | inactive
29 | CCc1ccc(N2C(=O)CC(N3CCC(C(=O)OC)CC3)C2=O)cc1 (centres undefined) | inactive
30 | O=C(NCCc1c[nH]c2ccccc12)c1cc2ccccc2oc1=O | inactive
31 | O=C(CNC(=O)c1ccccc1)OC1CCCCC1 | inactive
32 | Cc1cc(C)cc(OCC(=O)N/N=C/c2ccc([N+](=O)[O-])o2)c1 | inactive
33 | CCCCCCCC(=O)N/N=C/c1ccc([N+](=O)[O-])o1 | inactive
34 | O=C(CCSc1nnc(-c2ccccc2)o1)N1CCOCC1 | inactive
35 | Cc1cc(C)n2nc(N)c(N=Nc3ccccc3)c2n1 | inactive
36 | CCC(C)n1nnc2c(=O)oc3ccccc3c21 (centres undefined) | inactive
37 | CCOc1ccc(NC(=O)COC(=O)C2(C)CC2(Cl)Cl)c([N+](=O)[O-])c1 (centres undefined) | inactive
38 | N#Cc1cc(N)ccc1-n1cccc1 | inactive
39 | N/C(=N\OC(=O)CC1CCCCC1)c1ccncc1 | inactive
40 | CC(C)CN1C(=O)CC(Sc2ccccc2C(=O)O)C1=O (centres undefined) | inactive
41 | O=C1CC(N2CCC(c3nc4ccccc4o3)CC2)C(=O)N1 (centres undefined) | inactive
42 | COc1ccccc1NC(=O)CCN1CCN(c2ccc(Cl)cc2)CC1 | inactive
43 | CC(C)n1c(=S)[nH]c2ccccc2c1=O | inactive
44 | Cc1ccc(C(=O)N/N=C\c2ccc(-c3ccc(Cl)cc3)o2)cn1 | inactive
45 | O=C(N/N=C/c1ccc(Br)s1)c1cccnc1 | inactive
46 | Cc1ccc(C(=O)N/N=C\c2ccc[nH]2)cn1 | inactive
47 | Cc1ccc(C(=O)N/N=C/C=C/c2ccccc2)cc1 | inactive
48 | Cn1cccc1/C=N/NC(=O)c1ccncc1 | inactive
49 | O=C(N/N=C/c1ccc([N+](=O)[O-])s1)c1ccccc1 | inactive
50 | COc1cccc(-c2nc(C=O)cs2)c1 | inactive
51 | CCCOc1ccc(N2C(=O)CC(N3CCCC(C(=O)N4CCCC4)C3)C2=O)cc1 (centres undefined) | inactive
52 | COC(=O)CN(C#N)c1nc(SC)nc(N(C)C)n1 | inactive
53 | CC(C)C[C@H]1CN=C(Nc2ccccc2)N1CCCC1CCCCC1 | inactive
54 | CCSc1nc(O)c(C2OC(=O)c3c2ccc(OC)c3OC)c(=O)n1-c1ccccc1 (centres undefined) | inactive

Row | Compound | outcome
55 | CCOc1cccc2cc(C(=O)Nc3nccs3)c(=O)oc12 | inactive
56 | O=C(CN1CCC(NC(=O)c2cccc(F)c2)CC1)Nc1ccc(Br)cc1 | inactive
57 | O=C(N/N=C/c1ccc(Br)s1)c1ccncc1 | inactive
58 | Cc1onc(-c2ccccc2)c1C(=O)Nc1nnc(COc2ccc(Cl)cc2)s1 | inactive
59 | Cc1ccc(/C=N/NC(=O)c2ccncc2)s1 | inactive
60 | CC(=O)N1N=C(c2ccccc2)OC1c1ccc([N+](=O)[O-])s1 (centres undefined) | inactive
61 | O=C(Nc1ccccc1)c1cc2ccccc2o1 | inactive
62 | CN(C)Cc1ccccc1Sc1ccc(Br)cc1 | inactive
63 | CC(C)(NO)/C(=N\O)c1ccccc1 | inactive
64 | CCCOC(=O)c1ccc(-c2ccc(C=O)o2)cc1 | inactive
65 | Cc1ccc2nc3c(c(N)c2c1)CCN3c1ccccc1 | inactive
66 | C=C(C)C1Cc2c(C)nn(-c3nc(C)cc(C)n3)c2C1 (centres undefined) | inactive
67 | CCc1nnc(N/N=C/c2ccc(-c3ccc([N+](=O)[O-])cc3)o2)n1N | inactive
68 | Cc1cccc(NC(=O)COC(=O)c2cc3ccccc3oc2=O)c1 | inactive
69 | CCOc1cccc2cc(C(=O)NCc3ccccc3)c(=N)oc12 | inactive
70 | Cc1ccc(N=Nc2c(C)[nH]n(C(N)=S)c2=O)cc1C | inactive
71 | COc1cccc(NC(=O)c2ccc(-c3ccc([N+](=O)[O-])cc3)o2)c1 | inactive
72 | O=C(c1ccc(-c2ccc([N+](=O)[O-])cc2)o1)N1CCN(S(=O)(=O)c2cccs2)CC1 | inactive
73 | COc1ccccc1C(=O)OCC(=O)Nc1ccc(Cl)cn1 | inactive
74 | CC(C)(C)NC(=O)c1ccc(NC(=O)c2ccccc2-c2ccccc2C(=O)O)cc1 | inactive
75 | CN1CCC(O)(c2ccc(Cl)cc2)C(C(=O)c2ccc(Cl)cc2)C1 (centres undefined) | inactive
76 | Cc1nc(Cl)nc(N(C)c2ccccc2)c1[N+](=O)[O-] | inactive
77 | Cc1nnc(NC(=O)c2ccc3ccccc3c2)o1 | inactive
78 | O=C(Cn1cc([N+](=O)[O-])nc1[N+](=O)[O-])N1CCN(c2ccccc2)CC1 | inactive
79 | N/C(=N/OC(=O)c1ccc(Cl)cc1)c1ncc([N+](=O)[O-])s1 | inactive
